Assay [1] concerns the target T1, Muscle, skeletal receptor tyrosine-protein kinase (Homo sapiens) (UniProt O15146).
T1 sequence (whole entry): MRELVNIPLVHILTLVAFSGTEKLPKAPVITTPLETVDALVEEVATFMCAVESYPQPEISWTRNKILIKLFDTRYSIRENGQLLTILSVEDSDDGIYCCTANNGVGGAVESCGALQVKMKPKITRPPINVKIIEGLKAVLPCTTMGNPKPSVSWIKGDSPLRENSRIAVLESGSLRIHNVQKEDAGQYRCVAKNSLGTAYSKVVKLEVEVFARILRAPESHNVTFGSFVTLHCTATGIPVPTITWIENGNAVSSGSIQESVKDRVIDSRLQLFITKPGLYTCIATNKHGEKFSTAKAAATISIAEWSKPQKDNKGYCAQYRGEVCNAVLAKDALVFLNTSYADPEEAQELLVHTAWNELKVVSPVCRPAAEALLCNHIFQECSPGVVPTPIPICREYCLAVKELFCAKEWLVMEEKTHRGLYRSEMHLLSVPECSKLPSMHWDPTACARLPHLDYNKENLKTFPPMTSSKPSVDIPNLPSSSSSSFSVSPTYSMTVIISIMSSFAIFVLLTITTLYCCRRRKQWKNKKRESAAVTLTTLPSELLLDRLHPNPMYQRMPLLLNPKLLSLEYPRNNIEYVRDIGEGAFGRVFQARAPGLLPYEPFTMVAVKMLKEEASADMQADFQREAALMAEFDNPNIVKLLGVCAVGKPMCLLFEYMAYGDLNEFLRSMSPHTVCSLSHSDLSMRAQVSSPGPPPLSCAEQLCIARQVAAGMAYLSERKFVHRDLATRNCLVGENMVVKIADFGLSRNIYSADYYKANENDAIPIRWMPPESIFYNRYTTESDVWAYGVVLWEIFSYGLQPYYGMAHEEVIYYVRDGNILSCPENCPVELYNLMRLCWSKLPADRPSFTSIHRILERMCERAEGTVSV
Conditions: at 1 µM.

Assay [2] addresses T1, Muscle, skeletal receptor tyrosine-protein kinase (Homo sapiens). Conditions: at 10 µM.
Assay [3] has as its target T2, Serine/threonine-protein kinase Nek11 (Homo sapiens) (UniProt Q8NG66).
T2 sequence (whole entry): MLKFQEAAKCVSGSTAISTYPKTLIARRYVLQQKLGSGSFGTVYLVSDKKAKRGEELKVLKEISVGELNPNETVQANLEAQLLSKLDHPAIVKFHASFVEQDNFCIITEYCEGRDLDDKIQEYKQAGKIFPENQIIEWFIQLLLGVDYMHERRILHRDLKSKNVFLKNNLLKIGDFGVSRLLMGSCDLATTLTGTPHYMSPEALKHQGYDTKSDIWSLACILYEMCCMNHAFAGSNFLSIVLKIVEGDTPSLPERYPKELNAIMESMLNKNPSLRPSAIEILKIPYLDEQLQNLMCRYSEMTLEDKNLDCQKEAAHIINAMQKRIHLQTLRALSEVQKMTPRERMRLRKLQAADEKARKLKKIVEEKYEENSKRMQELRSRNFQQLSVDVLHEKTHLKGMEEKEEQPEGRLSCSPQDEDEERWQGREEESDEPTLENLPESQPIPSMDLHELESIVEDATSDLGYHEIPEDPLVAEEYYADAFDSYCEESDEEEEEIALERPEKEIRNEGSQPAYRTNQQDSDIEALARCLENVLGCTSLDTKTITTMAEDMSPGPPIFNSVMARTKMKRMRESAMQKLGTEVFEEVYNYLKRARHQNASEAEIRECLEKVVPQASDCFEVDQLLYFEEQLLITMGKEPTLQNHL
To be noted: at 1 µM.

Assay [4] deals with T2, Serine/threonine-protein kinase Nek11 (Homo sapiens). To be noted: at 10 µM.
Assay [5] concerns the target T3, Serine/threonine-protein kinase Nek2 (Homo sapiens) (UniProt P51955).
T3 sequence (whole entry): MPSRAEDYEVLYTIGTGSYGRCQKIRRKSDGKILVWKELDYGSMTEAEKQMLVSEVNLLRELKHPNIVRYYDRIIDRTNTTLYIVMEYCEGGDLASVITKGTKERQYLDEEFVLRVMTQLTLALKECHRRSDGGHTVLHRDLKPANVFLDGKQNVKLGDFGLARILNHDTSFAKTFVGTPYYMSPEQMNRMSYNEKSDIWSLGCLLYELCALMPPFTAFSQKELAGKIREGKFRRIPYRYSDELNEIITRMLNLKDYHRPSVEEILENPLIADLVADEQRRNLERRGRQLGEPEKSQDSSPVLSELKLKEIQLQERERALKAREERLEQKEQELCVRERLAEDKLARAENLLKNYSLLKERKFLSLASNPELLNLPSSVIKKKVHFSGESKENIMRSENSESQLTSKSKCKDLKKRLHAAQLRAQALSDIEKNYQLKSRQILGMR
To be noted: at 10 µM.

In assay [6] the target is T4, Serine/threonine-protein kinase Nek3 (Homo sapiens) (UniProt P51956).
T4 sequence (whole entry): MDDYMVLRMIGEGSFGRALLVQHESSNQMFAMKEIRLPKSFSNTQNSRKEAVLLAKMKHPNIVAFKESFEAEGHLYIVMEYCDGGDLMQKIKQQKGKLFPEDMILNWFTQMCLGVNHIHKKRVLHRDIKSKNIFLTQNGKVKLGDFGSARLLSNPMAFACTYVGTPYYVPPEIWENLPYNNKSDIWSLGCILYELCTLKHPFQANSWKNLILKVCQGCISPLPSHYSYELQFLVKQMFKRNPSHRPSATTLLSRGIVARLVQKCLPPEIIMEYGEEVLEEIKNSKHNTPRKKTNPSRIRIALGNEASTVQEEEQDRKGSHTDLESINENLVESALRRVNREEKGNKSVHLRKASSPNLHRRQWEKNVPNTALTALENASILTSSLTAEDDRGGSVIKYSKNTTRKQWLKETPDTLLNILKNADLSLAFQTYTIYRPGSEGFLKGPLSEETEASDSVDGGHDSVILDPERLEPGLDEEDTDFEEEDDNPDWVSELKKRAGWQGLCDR
Conditions: at 1 µM.

Assay [7] deals with T4, Serine/threonine-protein kinase Nek3 (Homo sapiens). To be noted: at 10 µM.
In assay [8] the target is Serine/threonine-protein kinase tousled-like 2 (Homo sapiens) (UniProt Q86UE8). Conditions: at 1 µM.
Serine/threonine-protein kinase tousled-like 2 (Homo sapiens), sequence (Q86UE8 whole entry, looked up): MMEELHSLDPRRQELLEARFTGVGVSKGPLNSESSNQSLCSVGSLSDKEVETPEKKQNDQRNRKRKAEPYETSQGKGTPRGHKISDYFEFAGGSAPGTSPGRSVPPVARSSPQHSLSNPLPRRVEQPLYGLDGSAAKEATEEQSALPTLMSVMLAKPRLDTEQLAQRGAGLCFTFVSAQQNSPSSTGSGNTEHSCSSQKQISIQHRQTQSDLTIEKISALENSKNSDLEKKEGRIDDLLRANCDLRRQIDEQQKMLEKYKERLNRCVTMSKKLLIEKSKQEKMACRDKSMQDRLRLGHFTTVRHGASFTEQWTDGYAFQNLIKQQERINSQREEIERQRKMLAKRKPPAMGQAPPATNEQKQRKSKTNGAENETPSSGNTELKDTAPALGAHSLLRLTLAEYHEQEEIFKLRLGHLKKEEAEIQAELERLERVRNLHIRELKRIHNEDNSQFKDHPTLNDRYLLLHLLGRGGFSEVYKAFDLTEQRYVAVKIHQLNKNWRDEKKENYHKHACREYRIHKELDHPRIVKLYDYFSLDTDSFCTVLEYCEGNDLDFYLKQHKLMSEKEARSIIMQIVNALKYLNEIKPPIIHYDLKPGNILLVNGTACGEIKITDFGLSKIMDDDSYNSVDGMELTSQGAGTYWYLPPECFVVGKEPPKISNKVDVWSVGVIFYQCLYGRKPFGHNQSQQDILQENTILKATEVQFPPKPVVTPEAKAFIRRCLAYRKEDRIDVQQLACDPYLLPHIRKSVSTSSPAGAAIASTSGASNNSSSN
Assay [9] has the same target. To be noted: at 10 µM.
Assay [10] addresses T3, Serine/threonine-protein kinase Nek2 (Homo sapiens). To be noted: at 1 µM.

For orientation: residual activity means the signal under treatment as a percentage of the control signal. Consider `CC(C)[C@H](CO)Nc1nc(Nc2cc(N)cc(Cl)c2)c2ncn(C(C)C)c2n1`, for which the residual activity was found to be 62% in assay [1]; 10% in assay [2]; 84% in [3]; 48% in assay [4]; 76% in [5]; 85% in assay [6]. The figures for the residual activity in assay [7], in assay [8] and in [9] were 70%, 95% and 73%, respectively.

Regarding `CC(C)c1nn(-c2c(Cl)cccc2Cl)c2nc(Cc3ccc(OCCO)cc3)[nH]c(=O)c12`, the residual activity in [1] stood at 96%; in assay [2], 87%; in assay [3], 63%; in assay [4], 70%; in assay [10] it was 90%; in assay [5], 87%. For the same compound, the residual activity in assay [6] was 86%; in assay [7], 89%; in assay [8], 80%; in assay [9] it was 37%.

For `O=C1Nc2ccc(Cl)cc2/C1=C/c1cc(Cl)c(O)c(Cl)c1`, the residual activity in assay [1] was 81%; in [2], 23%; in assay [3] it was 52%; in assay [4], 65%; in [10], 88%; in assay [5], 89%. The residual activity turned out to be 115% in assay [6], 84% in assay [7] and 87% in assay [9].

As for `O=C1Cc2c([nH]c3ccc([N+](=O)[O-])cc23)-c2ccccc2N1`, the residual activity came out at 70% in assay [1], 72% in assay [2], 74% in assay [3] and 79% in [4].

As to `CCCC(=O)Oc1ccc2[nH]c(C(=O)c3cc4ccccc4[nH]3)cc2c1`, the residual activity was determined as 95% in assay [1]; 76% in assay [2]; 75% in [3]; 89% in assay [4]; 71% in assay [10]; 103% in [5]. Moreover, the residual activity in assay [6] is 98%; in assay [7] it was 79%; in [8], 100%; in [9] it was 90%.

As to `CSc1nc(-c2ccc(F)cc2)c(-c2ccnc(NC(C)c3ccccc3)c2)[nH]1` (configuration not stated), the residual activity is 98% in [1]; 81% in assay [2]; 83% in assay [3]; 54% in assay [4]; 99% in assay [10]; 102% in assay [5]. Moreover, the values for the residual activity in assay [6] and in [7] were 95% and 90%, respectively.

As for `Nc1nccc(-c2c(-c3ccc(F)cc3)ncn2C2CCNCC2)n1`, the residual activity was determined as 68% in assay [3] and 77% in assay [4].

In the case of `O=c1c(-c2ccc(F)cc2)c(-c2ccncc2)[nH]n1-c1ccc(Cl)cc1`, the residual activity in assay [3] is 81%; in [4], 78%.

Turning to `Nc1ncnc2[nH]nc(Nc3ccc(F)cc3)c12`, the residual activity in [2] was determined as 76%; in assay [3], 57%; in [4], 42%; in assay [6], 82%; in assay [7], 81%; in assay [8], 105%.

Turning to `O=C(Nc1nc2ccccc2n1CCN1CCOCC1)c1cccc([N+](=O)[O-])c1`, the residual activity in [3] came out at 84%; in assay [4] it was 74%; in [10], 75%; in assay [6], 106%; in [7], 85%.

As for `O=C1NC(=O)C(c2cn(CCCO)c3ncccc23)=C1c1cnccn1`, the residual activity in [1] turned out to be 81%; in [2], 84%; in assay [3] it was 72%; in assay [4] it was 82%; in assay [8], 98%; in assay [9], 82%.

Consider `N#Cc1c(NC(=O)c2cccc3ccccc23)sc2c1CCCC2`, for which the residual activity in [1] worked out at 96%; in assay [2], 78%; in assay [3], 82%; in assay [4] it was 72%; in [6], 76%; in assay [8], 100%. Also, the residual activity in assay [9] amounted to 96%.

On to `NC(=O)c1ccc(-c2nc(-c3ccc4c(c3)OCCO4)c(-c3ccccn3)[nH]2)cc1`, for which the residual activity in assay [3] was 57%; in assay [4], 65%; in assay [10], 95%; in assay [5], 91%; in [6], 85%; in assay [7], 93%. Also, the residual activity was found to be 91% in assay [8] and 87% in assay [9].

`COc1cc2nccc(Oc3ccc(NC(=O)Nc4cc(C)on4)c(Cl)c3)c2cc1OC`: the residual activity in assay [1] worked out at 17%; in assay [2] it was 3%; in assay [3], 77%; in [8], 104%; in [9], 100%.

Consider `Cc1cc(C)c(/C=C2\C(=O)Nc3ccccc32)[nH]1`, for which the residual activity in assay [2] is 12%; in assay [4] it was 98%; in [7] it was 106%; in [8] it was 105%; in assay [9] it was 62%.

On to `O=c1cc(N2CCOCC2)oc2c(-c3ccccc3)cccc12`, for which, in [10], the residual activity is 81%.

The record behind these values is ChEMBL document CHEMBL2218924, “A broad activity screen in support of a chemogenomic map for kinase signalling research and drug discovery” (Biochem J, 2013).
